# Screening data as filed in PubChem.
# RXFP1 ag – qHTS Assay for Agonists of the Relaxin Receptor RXFP1; HEK293T-RXFP1 cAMP TR-FRET, 30 min; response scale: percent of porcine relaxin response, buffer zero; Potency, µM (top dose mostly 57.5 µM), hits mostly activators; actives 0.3% (n = 370,000); AID 2676, 2010; also: nearly all actives have a fitted effect of over 60% in size
# Target sequence (Q9HBX9 whole entry, looked up): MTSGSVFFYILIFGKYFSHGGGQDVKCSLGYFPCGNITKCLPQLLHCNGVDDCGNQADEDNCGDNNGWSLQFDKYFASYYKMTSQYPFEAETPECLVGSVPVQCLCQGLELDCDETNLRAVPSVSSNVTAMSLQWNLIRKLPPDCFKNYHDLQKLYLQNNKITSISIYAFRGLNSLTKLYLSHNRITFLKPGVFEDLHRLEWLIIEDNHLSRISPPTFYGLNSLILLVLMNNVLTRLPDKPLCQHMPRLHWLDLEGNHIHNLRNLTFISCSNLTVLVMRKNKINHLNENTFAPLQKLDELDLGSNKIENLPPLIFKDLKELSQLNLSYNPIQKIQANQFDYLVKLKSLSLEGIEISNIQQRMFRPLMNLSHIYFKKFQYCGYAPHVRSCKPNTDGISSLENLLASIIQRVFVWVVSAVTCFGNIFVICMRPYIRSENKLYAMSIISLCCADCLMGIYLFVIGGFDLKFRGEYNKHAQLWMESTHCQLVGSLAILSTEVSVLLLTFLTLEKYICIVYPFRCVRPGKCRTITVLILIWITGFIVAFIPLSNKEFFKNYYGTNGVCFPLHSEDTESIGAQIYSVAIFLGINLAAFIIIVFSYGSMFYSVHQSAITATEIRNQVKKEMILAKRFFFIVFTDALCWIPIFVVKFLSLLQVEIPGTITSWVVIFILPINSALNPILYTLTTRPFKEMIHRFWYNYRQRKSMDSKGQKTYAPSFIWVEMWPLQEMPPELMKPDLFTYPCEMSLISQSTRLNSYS
#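 cAMP rise read by TR-FRET after 30 min, 37C compound exposure (up to 58 uM) in RXFP1-transfected HEK293 cells with Ro 20174 present. EC50 from Hill-equation fits, with 29 nM porcine relaxin as 100% and buffer as basal.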
# RXFP1 antagonist – qHTS Assay for Antagonists of the Relaxin Receptor RXFP1; Relaxin receptor 1 (Homo sapiens), Q9HBX9; HEK293-RXFP1, relaxin-stimulated cAMP HTRF, 30 min; active compounds read low; activity change, negative = inhibition, % at 57.5 µM; actives 0.59% (n = 350,000); AID 1259400, 2018;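 active = activity change of -60% or lower, but not beyond a set lower limit; inconclusive = change between -60% and -40%, or beyond the set limit; inactive = change above -40%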
# B2AR arrestin – qHTS assay of beta-arrestin-biased ligands of beta2-adrenergic receptor. actives 0.02% (n = 330,000). Potency, µM (series often up to 46.1 µM), actives largely listed as activators. beta-arrestin recruitment to beta2AR, cell-based reporter. AID 492947, 2010. Beta-2 adrenergic receptor (Homo sapiens), P07550; also: nearly all actives have a fitted effect of over 65% in size
# Chronic BCR inh – qHTS Assay to Find Inhibitors of Chronic Active B-Cell Receptor Signaling; ABC-DLBCL IkBa-CBG/CBR reporter, luminescence ratio, 4 h; actives 0.05% (n = 340,000); Potency, µM (highest dose often 46.1 µM), usual class: inhibitors; active = well fitted inhibition curve with a large enough effect in the signal ratio, with a control signal flat, not every such curve was filed as active; inconclusive = small, poorly fitted or top-dose-only effect, or effect the other way, or a change in a side signal; the % refers to the signal ratio
#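 Cell line TMD8 (human ABC DLBCL), stably expressing tet-inducible CBG68-IkBa fusion and CBR; IMDM/0.5% FBS; cpd up to 46 uM; dox induction, 4 h, 37C/5% CO2; dual luminescence; green/red ratio; MG132 control.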
# Hits are given with their value; i = inactive; ? = inconclusive; nt = not tested or not shown; [ ] = another dose, or the depositor's remark. The list is not random: actives were taken first. Their share in the collection is about 0.59%. Unless noted, calls follow the shape of the dose curve; as a rule, active = well fitted activation curve with a large enough effect; inconclusive = small, poorly fitted or top-dose-only effect; inactive = flat fitted curve, though single readings scatter.
SMILES,RXFP1 ag,RXFP1 antagonist,B2AR arrestin,Chronic BCR inh
Cc1cc(C)c2c(c1)c(C)cc1nnc(SCC(=O)c3ccccc3)n12,i,i,nt,nt
O=C(CCN1C(=O)c2ccccc2S1(=O)=O)N1CCN(c2ccccc2F)CC1,i,-112,i,i
O=S(=O)(Nc1ccc(-c2ccc(N3CCCCC3)nn2)cc1)c1ccc(OC(F)(F)F)cc1,i,i,nt,nt
CCCC(=O)O[C@]1(C(=O)CC)CC[C@H]2[C@@H]3CCC4=CC(=O)CC[C@]4(C)[C@H]3[C@@H](O)C[C@@]21C,nt,i,nt,nt
O=C(Oc1c(CN2CCOCC2)cc(Cl)c2cccnc12)c1ccccc1F,i,i,5.6µM,3.5µM
COc1nc(C)nc2c1sc1nc3c(cc12)COC(C)(C)C3,i,i,i,i
O=[N+]([O-])c1ccc(NN=Cc2cc(Br)ccc2O)nc1,nt,-74,nt,nt
NCCCCCc1nnc(SCc2ccc(F)cc2)o1,i,nt,nt,nt
COc1ccc(CN(C)S(=O)(=O)c2nnc(NC(=O)C(C)C)s2)cc1OC,i,i,nt,nt
COc1ccc(NC(=O)c2cc(S(=O)(=O)N3CCCC(C)C3)cn2C)c(OC)c1 (stereo not given),i,nt,nt,nt
Cc1cc(C)cc(N2C(=O)C=CC2=O)c1,nt,-85.1,nt,nt
CC[C@@H]([C@H](C)O)n1ncn(-c2ccc(N3CCN(c4ccc(OC[C@@H]5CO[C@@](Cn6cncn6)(c6ccc(F)cc6F)C5)cc4)CC3)cc2)c1=O,nt,i,nt,nt
Cc1cc(C)nc(NN2C(=O)/C(=C/c3ccc(O)cc3)SC2=S)n1,i,-116,i,i
Cc1cc(NC(=O)CN(C)S(=O)(=O)c2ccc3c(c2)CCC(=O)N3)ccc1Br,i,i,nt,nt
O=C(O)[C@H](O)c1ccccc1,nt,i,nt,nt
CCCCn1c(C)cc2c(c1=O)C1O[C@](c3ccc(OC)cc3)(Cc3cc(OC)c(OC)cc31)O2,i[11.5 µM],nt,i[9.22 µM],i[9.22 µM]
O=C(Oc1ccc(C(=S)N2CCOCC2)cc1Cl)c1ccccc1F,i,i,i,i
CC1(C)O[C@@H]2[C@H](O1)[C@@H](CO)O[C@H]2n1cnc2c(N)ncnc21,i,nt,i,i
O=C(CN1C(=O)c2ccccc2S1(=O)=O)N1CCN(c2ccccc2F)CC1,i,i,i,i
NC(=S)N/N=C1\CC(c2ccc3c(c2)OCCO3)Oc2ccc(F)cc21 (stereo not given),i,i,i,?
O=C(N/N=C/c1cc(Br)c(O)c(Br)c1)c1cc2c(ccc3ccccc32)o1,i,-100.1,i,?
COC(=O)Cc1c(C)c2c(O)cc(C)cc2oc1=O,15.8µM,i,nt,nt
Oc1c(CN2CCc3ccccc3C2)cc(Cl)c2cccnc12,i,nt,7.08µM,?
CCOC(=O)C(NC(=O)c1ccccc1Cl)(Nc1ccc(C)c(C)c1)C(F)(F)F (stereo not given),i,i,i,i
COc1cc(/C=C2\CCC/C(=C\c3ccc(O)c(OC)c3)C2=O)ccc1O,i,-68.8,i,?
SMILES,RXFP1 ag,RXFP1 antagonist,B2AR arrestin,Chronic BCR inh
Cc1cccc(C)c1NC(=O)CCCn1c(=O)c2cccn2c2ccccc21,i,i,nt,nt
Nc1ncnc2c1ncn2[C@@H]1O[C@H](COS(=O)(=O)O)[C@@H](O)[C@H]1O,7.1µM,nt,i,?
COc1ccc(N2CCN(C(=O)CCCn3c(=S)[nH]c4cc5c(cc4c3=O)OCO5)CC2)cc1,i,-69.3,i,i
CCc1cccc2c(C(=O)COC(=O)[C@@H]3CC(O)CN3S(=O)(=O)c3ccccc3[N+](=O)[O-])c[nH]c12 (stereo not given in full),nt,-80,i,i
CC(NC(=O)CN(c1cccc(C(F)(F)F)c1)S(=O)(=O)c1ccc(Cl)c([N+](=O)[O-])c1)c1ccccc1 (stereo not given),i,-81.7,i,?
Cc1cc(NC(=O)CSc2ncnc3c2cnn3-c2cccc(Cl)c2)no1,6.31µM,i,i,i
CCCCCCCCCCCCCCCC[n+]1cccc2ccccc21,i,?,i,?
COc1cc(OC)cc(C(=O)Oc2c(CN3CCOCC3)cc(Cl)c3cccnc23)c1,i,i,4µM,?
Cc1ccccc1CS(=O)(=O)c1nnc([C@H](CC(C)C)NC(=O)OC(C)(C)C)o1,i,i,i,?
CN(C)S(=O)(=O)c1ccc(C(=O)OCC(=O)Nc2cccnc2Cl)cc1,14µM,i,i,?
Cc1ccc(C(=O)Oc2ccc(Br)cc2C(=S)N2CCOCC2)cc1,i,i,i,i
O=C(NCc1ccccn1)c1ccc(Cn2c(=S)[nH]c3ccc(Br)cc3c2=O)cc1,i,i,i,i
C=C1N(C)c2cc([N+](=O)[O-])c(N)cc2C1(C)C,i,-71.0,i,i
